Measurements as given in the supplement of paper PMC10849652.
Of roughly 7,900 targets only a part is listed; those with a hit were picked by preference. About 0.6% of all pairs of compound and target were hits.

compound: c1cn2cc(-c3ccc4cn[nH]c4c3)nc(Nc3ccc(N4CCOCC4)cc3)c2n1 [entospletinib]; experiment: log2 fold change, soluble protein after heating vs DMSO (PISA); higher = thermal stabilisation; K562 cells, 10 uM, 30 min; active = over 0.2 and 3.5 SD of the protein, either way, in both replicates (recomputed)
Outline: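 Soluble protein was quantified by TMTpro 16plex LC-MS/MS after channel sums were equalised. It was obtained as the supernatant after 21,000xg for 90 min from pooled aliquots of K562 cells (2×10^6 cells/mL, 10 μM compound, 30 min) heated for 3 min across 48°C-58°C and extracted in PBS with 0.5% NP-40 at 4°C. Thermal stability values are relative to control samples and come from duplicates. They are given as log2 fold changes.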

Sequence of UniProt Q7L1V2 (Q7L1V2 whole entry, looked up): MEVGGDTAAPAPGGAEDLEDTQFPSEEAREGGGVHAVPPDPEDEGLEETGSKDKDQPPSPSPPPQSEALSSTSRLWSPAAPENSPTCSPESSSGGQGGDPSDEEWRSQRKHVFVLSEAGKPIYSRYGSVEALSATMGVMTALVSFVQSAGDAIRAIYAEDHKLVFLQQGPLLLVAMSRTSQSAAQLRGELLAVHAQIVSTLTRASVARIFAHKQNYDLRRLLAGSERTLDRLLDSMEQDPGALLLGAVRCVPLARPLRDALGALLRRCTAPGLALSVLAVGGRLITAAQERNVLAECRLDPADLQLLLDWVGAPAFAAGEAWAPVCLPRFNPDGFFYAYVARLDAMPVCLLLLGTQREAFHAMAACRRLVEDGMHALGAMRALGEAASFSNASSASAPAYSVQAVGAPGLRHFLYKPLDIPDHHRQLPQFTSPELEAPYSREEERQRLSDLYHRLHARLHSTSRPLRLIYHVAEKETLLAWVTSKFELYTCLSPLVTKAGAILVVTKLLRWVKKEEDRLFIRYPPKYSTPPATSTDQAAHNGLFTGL
Sequence of UniProt Q8NBF2 (Q8NBF2 whole entry, looked up): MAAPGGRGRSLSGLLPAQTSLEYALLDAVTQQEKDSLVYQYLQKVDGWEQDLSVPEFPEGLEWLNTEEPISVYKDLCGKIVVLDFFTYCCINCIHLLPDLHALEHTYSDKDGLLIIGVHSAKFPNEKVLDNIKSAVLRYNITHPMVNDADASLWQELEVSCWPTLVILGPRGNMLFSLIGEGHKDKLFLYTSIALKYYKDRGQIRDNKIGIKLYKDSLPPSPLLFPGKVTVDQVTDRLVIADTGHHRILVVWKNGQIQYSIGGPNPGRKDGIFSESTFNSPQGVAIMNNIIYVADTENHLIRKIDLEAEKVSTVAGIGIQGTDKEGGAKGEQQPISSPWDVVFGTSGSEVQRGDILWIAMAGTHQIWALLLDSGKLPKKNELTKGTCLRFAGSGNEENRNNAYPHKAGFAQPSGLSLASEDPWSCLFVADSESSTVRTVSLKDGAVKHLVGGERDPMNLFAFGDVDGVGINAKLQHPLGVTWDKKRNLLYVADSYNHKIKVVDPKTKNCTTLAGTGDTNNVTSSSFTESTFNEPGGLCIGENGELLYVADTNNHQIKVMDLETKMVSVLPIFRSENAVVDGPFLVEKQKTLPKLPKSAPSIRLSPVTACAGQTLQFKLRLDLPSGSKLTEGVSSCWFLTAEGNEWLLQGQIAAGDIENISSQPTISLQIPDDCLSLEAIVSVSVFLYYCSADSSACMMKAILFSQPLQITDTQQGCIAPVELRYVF
Sequence of UniProt O95169 (O95169 whole entry, looked up): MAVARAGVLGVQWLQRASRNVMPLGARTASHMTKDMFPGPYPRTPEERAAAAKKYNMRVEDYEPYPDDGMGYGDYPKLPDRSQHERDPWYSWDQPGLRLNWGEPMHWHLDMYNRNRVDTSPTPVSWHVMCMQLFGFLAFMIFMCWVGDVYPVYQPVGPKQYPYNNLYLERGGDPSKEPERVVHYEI
Sequence of UniProt P25208 (P25208 whole entry, looked up): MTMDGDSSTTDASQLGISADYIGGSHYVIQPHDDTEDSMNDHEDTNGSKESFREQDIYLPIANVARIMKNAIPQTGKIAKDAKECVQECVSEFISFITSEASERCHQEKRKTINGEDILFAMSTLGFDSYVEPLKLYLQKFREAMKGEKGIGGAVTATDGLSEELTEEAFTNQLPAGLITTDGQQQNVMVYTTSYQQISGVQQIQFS
Sequence of UniProt Q16795 (Q16795 whole entry, looked up): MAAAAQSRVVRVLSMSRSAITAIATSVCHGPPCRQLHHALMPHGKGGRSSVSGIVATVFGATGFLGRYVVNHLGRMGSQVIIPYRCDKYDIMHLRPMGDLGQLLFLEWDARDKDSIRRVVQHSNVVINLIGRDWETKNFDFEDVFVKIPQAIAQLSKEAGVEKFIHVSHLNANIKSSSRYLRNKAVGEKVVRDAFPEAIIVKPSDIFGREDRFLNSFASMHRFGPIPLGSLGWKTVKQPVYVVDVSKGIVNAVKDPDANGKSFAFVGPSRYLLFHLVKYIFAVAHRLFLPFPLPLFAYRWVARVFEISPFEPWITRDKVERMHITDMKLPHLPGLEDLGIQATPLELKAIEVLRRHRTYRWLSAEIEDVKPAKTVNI
Sequence of UniProt O43809 (O43809 whole entry, looked up): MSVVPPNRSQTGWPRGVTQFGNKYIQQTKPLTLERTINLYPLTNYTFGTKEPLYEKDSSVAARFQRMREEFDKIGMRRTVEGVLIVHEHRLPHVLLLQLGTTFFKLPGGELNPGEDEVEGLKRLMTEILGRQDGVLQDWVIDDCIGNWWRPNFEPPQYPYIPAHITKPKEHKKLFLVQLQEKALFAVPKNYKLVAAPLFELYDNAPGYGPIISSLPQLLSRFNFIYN
Sequence of UniProt P51948 (P51948 whole entry, looked up): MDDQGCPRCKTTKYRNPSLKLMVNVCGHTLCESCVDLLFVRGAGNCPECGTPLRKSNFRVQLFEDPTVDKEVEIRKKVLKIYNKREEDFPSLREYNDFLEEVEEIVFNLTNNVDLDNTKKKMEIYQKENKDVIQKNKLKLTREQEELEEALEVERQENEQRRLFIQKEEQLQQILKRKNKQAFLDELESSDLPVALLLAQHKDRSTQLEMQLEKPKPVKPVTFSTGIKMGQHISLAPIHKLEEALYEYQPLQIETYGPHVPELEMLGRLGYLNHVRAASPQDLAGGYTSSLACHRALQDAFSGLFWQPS
Sequence of UniProt Q15003 (Q15003 whole entry, looked up): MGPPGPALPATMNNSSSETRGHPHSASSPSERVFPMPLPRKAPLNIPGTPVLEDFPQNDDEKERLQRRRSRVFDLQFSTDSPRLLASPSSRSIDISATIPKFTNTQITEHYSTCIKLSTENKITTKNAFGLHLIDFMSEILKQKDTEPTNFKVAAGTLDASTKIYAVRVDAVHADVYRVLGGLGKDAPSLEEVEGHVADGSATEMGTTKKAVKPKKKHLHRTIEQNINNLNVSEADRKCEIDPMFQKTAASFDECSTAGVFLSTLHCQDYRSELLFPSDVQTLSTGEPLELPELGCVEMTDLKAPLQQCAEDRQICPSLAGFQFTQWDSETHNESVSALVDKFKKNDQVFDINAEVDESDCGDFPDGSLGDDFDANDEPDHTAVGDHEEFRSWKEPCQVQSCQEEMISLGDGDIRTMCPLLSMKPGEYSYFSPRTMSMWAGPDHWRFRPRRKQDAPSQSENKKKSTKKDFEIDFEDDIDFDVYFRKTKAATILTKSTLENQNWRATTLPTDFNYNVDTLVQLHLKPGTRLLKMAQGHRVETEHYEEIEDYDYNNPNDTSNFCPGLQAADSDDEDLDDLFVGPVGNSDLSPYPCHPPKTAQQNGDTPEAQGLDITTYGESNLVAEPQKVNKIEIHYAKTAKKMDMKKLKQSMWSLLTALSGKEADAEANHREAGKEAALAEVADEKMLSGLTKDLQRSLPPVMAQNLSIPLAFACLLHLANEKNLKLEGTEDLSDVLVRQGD
Sequence of UniProt Q8NI08 (Q8NI08 whole entry, looked up): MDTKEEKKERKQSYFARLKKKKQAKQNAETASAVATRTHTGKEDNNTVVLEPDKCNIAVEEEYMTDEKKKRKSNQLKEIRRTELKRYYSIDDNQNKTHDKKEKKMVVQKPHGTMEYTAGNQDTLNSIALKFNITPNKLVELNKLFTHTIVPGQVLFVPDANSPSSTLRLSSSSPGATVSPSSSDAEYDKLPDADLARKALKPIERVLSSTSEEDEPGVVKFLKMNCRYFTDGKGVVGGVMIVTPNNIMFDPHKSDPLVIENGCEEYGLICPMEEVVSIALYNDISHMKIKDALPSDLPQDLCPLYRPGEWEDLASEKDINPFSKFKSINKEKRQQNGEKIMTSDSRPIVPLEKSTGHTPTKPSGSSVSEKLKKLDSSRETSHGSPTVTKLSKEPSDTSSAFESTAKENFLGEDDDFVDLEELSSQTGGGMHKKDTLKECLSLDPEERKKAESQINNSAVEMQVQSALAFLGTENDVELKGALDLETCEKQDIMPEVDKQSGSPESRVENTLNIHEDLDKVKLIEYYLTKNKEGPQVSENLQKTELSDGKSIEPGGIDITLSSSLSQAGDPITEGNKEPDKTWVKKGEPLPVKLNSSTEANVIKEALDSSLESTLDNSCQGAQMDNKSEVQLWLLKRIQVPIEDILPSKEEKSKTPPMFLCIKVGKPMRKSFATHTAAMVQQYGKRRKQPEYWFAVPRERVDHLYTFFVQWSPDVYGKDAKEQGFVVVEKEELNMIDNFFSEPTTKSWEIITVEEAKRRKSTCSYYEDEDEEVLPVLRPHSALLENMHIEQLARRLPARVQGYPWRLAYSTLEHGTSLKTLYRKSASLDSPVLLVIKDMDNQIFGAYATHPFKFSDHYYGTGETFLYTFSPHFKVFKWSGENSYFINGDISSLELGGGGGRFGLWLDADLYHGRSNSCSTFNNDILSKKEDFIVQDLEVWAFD

log2 fold change, inactive:
NDUFB8 (UniProt O95169) 0.067, NHLRC2 (UniProt Q8NBF2) 0.097, NCOA7 (UniProt Q8NI08) 0.003, NUDT21 (UniProt O43809) 0.016, MNAT1 (UniProt P51948) -0.065, MRPL34 (UniProt Q9BQ48) 0.047, NDUFA9 (UniProt Q16795) -0.011, MON1B (UniProt Q7L1V2) 0.017, NFYB (UniProt P25208) 0.04, OSBPL3 (UniProt Q9H4L5) 0.171, NCAPH (UniProt Q15003) 0.012
